Data reported in PubChem BioAssay.
Active and inactive are the calls of the source.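 How the source made its calls, unless noted: active means visually confirmed hit in the image check and inhibition above 20%; inconclusive means visually confirmed hit but inhibition not above 20%; inactive means no visual hit in the image check.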

Assays:
[1] = inhibitors of TNFa-induced NFkB p65 translocation, primary screen, imaging, HUVEC, MLSMR starter and 10KST1 sets (AID 438;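 active means inhibition above 20% together with a positive visual image hit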;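 further: compound added about 3h40 before a 20 min TNFalpha stimulation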;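 on inhibition: signal is the nuclear over cytoplasmic p65 intensity ratio per well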); conditions: HUVEC TNFa-induced p65 nuclear translocation; cell count: measured here: nuclei count (cytotoxicity indicator), at 2.08 µM; inhibition: at 2 µM, stronger effect = higher value, 0% TNFa-plus-vehicle, 100% no-TNFa wells
[2] = inhibitors of mutant huntingtin aggregation, primary screen, imaging, exon1htt(103Q)mCFP cells, high-content imaging (AID 483;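 active means visual image review flags a hit and inhibition of aggregation exceeds 20%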;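 further: compound exposure lasted 3 days before fixation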;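 on nuclei count: percent of the per-plate median nuclei count of sample wells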); conditions: exon1htt(103Q)mCFP cell line, aggregate imaging, at 2 µM; inhibition of aggregation: stronger effect = higher value; nuclei count: measured here: cell count, toxicity
[3] = inhibitors of E-selectin induction by TNFa, primary screen, imaging, HUVEC, immunofluorescence, MLSMR starter and 10KST1 sets (AID 487); conditions: HUVEC TNFalpha-induced E-selectin immunofluorescence imaging, at 2 µM; inhibition: stronger effect = higher value; nuclei count: measured here: cell number, toxicity;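 on inhibition: signal is fraction of cell area covered by stained E-selectin grains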;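 on nuclei count: 100% = median nuclei count of all wells on the same plate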
[4] = biological target: Voltage-gated potassium channel subunit beta-2 (Rattus norvegicus) (UniProt P62483); assay: KvBeta enzyme negative modulators, primary screen, biochemical, NADPH fluorescence (AID 622;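 active means fluorescence slope higher than the sample average by over 3 SD, cut at about -0.22 in these data, passing the limit was not always enough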;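 further: slope of raw intensity against log time taken from 70 to 1610 s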); conditions: recombinant KvBeta, 4-cyanobenzaldehyde reduction, at 10 µM, stronger effect = higher value
[5] = biological target: Voltage-gated potassium channel subunit beta-2 (Rattus norvegicus) (UniProt P62483); assay: KvBeta positive modulators, primary screen, biochemical, NADPH fluorescence (AID 623;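 active means NADPH fluorescence slope more negative than the mean of all samples by about 3 SD, 99.7% confidence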;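 further: fluorescence intensity change per second fitted from 20 to 320 s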); conditions: Recombinant KvBeta, NADPH fluorescence decrease slope, 10 min; at 10 µM; stronger effect = lower value
[6] = biological target: Alpha-2C adrenergic receptor (Homo sapiens) (UniProt P18825); assay: modulators of alpha2C/GIRK thallium flux, primary screen, cell-based, HEK293 alpha2C/GIRK1/2 (AID 624;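 active means fluorescence slope after compound addition differing from the mean of all screened samples at 99.7% confidence, in either direction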;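 further: slope of fluorescence ratio to pre-addition baseline per second over 15 to 24 s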); conditions: thallium flux BTC fluorescence, at 10 µM, actives lie on both sides
[7] = inhibitors of Sendai virus-induced IRF3 signaling, primary screen, TLR/RLR signaling modifier project, cell-based, Sendai virus stimulus, luciferase, 10K MLSCN set (AID 602276;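 active means inhibition at or above 50% at 10 µM; inactive means inhibition below 50%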;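 further: firefly luciferase from ISG56 promoter only with Renilla not read in this screen; 0% = Sendai virus plus DMSO and 100% = medium plus DMSO without virus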); conditions: HEK293 RL24 IRF3 luciferase reporter, at 10 µM, stronger effect = higher value
[8] = inhibitors of poly I:C-induced TLR3 signaling, primary screen, cell-based, poly I:C stimulus, luciferase, 10K MLSCN set (AID 602277;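 active means inhibition of the reporter signal at or above 50%; inactive means inhibition below 50%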); conditions: HEK293-TLR3 RL24 IRF3 luciferase reporter, at 10 µM, stronger effect = higher value

Chain of Voltage-gated potassium channel subunit beta-2 (Rattus norvegicus) (P62483 whole entry, looked up): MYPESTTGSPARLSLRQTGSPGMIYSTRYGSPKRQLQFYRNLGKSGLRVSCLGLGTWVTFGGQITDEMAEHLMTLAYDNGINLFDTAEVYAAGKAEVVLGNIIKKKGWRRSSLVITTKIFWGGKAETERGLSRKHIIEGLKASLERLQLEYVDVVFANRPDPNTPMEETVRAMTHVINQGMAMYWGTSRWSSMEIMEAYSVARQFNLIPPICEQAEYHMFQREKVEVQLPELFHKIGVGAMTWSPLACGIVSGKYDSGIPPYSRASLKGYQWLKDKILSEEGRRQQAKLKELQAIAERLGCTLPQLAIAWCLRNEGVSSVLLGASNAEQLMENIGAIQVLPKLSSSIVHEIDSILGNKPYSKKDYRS
Chain of Alpha-2C adrenergic receptor (Homo sapiens) (P18825 whole entry, looked up): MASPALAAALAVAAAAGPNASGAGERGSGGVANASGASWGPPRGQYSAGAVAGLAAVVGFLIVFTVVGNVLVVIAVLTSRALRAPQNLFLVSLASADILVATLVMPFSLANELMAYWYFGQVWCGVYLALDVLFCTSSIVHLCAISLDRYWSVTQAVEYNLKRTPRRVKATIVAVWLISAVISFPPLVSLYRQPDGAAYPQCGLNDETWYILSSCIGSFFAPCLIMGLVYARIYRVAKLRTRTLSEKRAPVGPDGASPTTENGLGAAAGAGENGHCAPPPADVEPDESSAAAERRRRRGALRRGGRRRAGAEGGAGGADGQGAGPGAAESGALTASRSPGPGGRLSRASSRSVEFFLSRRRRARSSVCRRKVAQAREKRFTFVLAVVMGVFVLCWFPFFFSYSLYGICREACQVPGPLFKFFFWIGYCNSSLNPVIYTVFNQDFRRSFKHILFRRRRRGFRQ

SMILES | cell count [1] | inhibition [1] | inhibition of aggregation [2] | nuclei count [2] [%] | inhibition [3] | nuclei count [3] [%] | fluorescence slope [4] | NADPH fluorescence slope [5] | slope [6] | inhibition [7] | inhibition [8]
CC1CC(C)CN(Cc2nc3c(c(=O)n(C)c(=O)n3C)n2Cc2ccccc2Cl)C1 (stereo not drawn) | 705 | -16.8% (inactive) | -2.3% (inactive) | 78 | 37.7% (inactive) | 88 | -0.482 (inactive) | -4.6e-05 (inactive) | 0.00565 (inactive) | -10.4% (inactive) | -1.1% (inactive)
COc1ccc(CCNC(=O)CCN2C(=O)C3CC=CCC3C2=O)cc1OC (stereo not drawn) | 308 | -1.1% (inactive) | -8.1% (inactive) | 83.4 | -53.4% (inactive) | 103 | -0.605 (inactive) | -1.9e-06 (inactive) | 0.00675 (inactive) | 3.55% (inactive) | -2.15% (inactive)
CC1(C)NC(=O)N(CCOc2cccc(Cl)c2Cl)C1=O | 411 | -1.1% (inactive) | 1.3% (inactive) | 98 | -35.1% (inactive) | 92.1 | -0.338 (inactive) | -6.5e-06 (inactive) | 0.00521 (inactive) | 16.8% (inactive) | 18.5% (inactive)
Cc1nc2sc(C(c3cccs3)N3CCOCC3)c(O)n2n1 (stereo not drawn) | 591 | -0.3% (inactive) | -28.8% (inactive) | 112 | -5.1% (inactive) | 115 | -0.553 (inactive) | -4.2e-05 (inactive) | 0.00703 (inactive) | 9.99% (inactive) | 32.1% (inactive)
C=CCOc1ccccc1/C=c1\sc2nc(=O)c(C)nn2c1=O | 704 | -11.1% (inactive) | 7.5% (inactive) | 100 | -31.3% (inactive) | 106 | -0.362 (inactive) | 1.8e-05 (inactive) | 0.0042 (inactive) | 15.6% (inactive) | 26.5% (inactive)
COc1ccc(N2CCN(C(=O)c3c(-c4ccccc4)noc3C)CC2)cc1 | 650 | 1.1% (inactive) | -16% (inactive) | 90.4 | -7.4% (inactive) | 96 | -0.578 (inactive) | -3.3e-05 (inactive) | 0.00611 (inactive) | -19.4% (inactive) | -16.5% (inactive)
CN(C)/C=C1\N=C(c2ccc3c(c2)OCO3)OC1=O | 462 | 15.8% (inactive) | -17.4% (inactive) | 104 | 46.5% (inactive) | 108 | -0.451 (inactive) | 1.5e-05 (inactive) | 0.0038 (inactive) | -20.5% (inactive) | -55.4% (inactive)
O=c1c2ccccc2nc(SCc2cccc(F)c2)n1Cc1ccco1 | 361 | -3.4% (inactive) | 4.4% (inactive) | 87.4 | -37.1% (inactive) | 91.3 | -0.37 (inactive) | 2.5e-05 (inactive) | 0.0116 (inactive) | 9.34% (inactive) | 4.77% (inactive)
O=C(CSc1nccn1-c1cccc(Cl)c1)NC1CCCC1 | 256 | -9.5% (inactive) | -1.4% (inactive) | 95.8 | 39.3% (inactive) | 95.5 | -0.618 (inactive) | 3e-05 (inactive) | 0.00565 (inactive) | 14.4% (inactive) | 29.2% (inactive)
N#CCOc1nc(N2CCOCC2)nc(N2CCOCC2)n1 | 552 | -30.6% (inactive) | 3% (inactive) | 76.6 | -10.4% (inactive) | 100 | -0.287 (inactive) | -4.5e-05 (inactive) | 0.00534 (inactive) | 10.5% (inactive) | 18.6% (inactive)
CCc1ccc(CCC(=O)Nc2ccc(C)c(C)c2)o1 | 255 | 5.2% (inactive) | -4.6% (inactive) | 80.2 | -34.3% (inactive) | 99.6 | -0.4 (inactive) | -5.2e-05 (inactive) | 0.006 (inactive) | -22.6% (inactive) | -50% (inactive)
Cc1ccc2cc(CN(Cc3ccc4c(c3)OCO4)Cc3nnnn3Cc3ccco3)c(=O)[nH]c2c1C | 338 | 0.9% (inactive) | 29.2% (inactive) | 49 | -79.9% (inactive) | 109 | -0.389 (inactive) | 4.5e-05 (inactive) | 0.00797 (inactive) | 39.3% (inactive) | 79.5% (active)
O=C(CN1CCN(c2cccc(Cl)c2)CC1)N1CCCC1 | 330 | -8.7% (inactive) | 19.2% (inactive) | 73 | -69% (inactive) | 87.6 | -0.581 (inactive) | -1.8e-05 (inactive) | 0.00658 (inactive) | -11.1% (inactive) | -35.4% (inactive)
COc1cc2[nH]c(=O)c(C(=O)NCCCN3CCCCC3)c(O)c2cc1OC | 637 | -24.5% (inactive) | 6.2% (inactive) | 98.3 | 15.9% (inactive) | 108 | -0.583 (inactive) | -5.3e-05 (inactive) | 0.00574 (inactive) | -5.59% (inactive) | -9.38% (inactive)
O=C(c1c(F)cccc1F)N(Cc1ccccn1)C1CCCC1 | 521 | -11.2% (inactive) | 24.2% (inactive) | 110 | 40.9% (inactive) | 87.3 | -0.534 (inactive) | 2e-06 (inactive) | 0.00412 (inactive) | -7.47% (inactive) | -6.01% (inactive)
COc1ccc(S(=O)(=O)Cc2ccc(C(=O)NCCc3ccc(S(N)(=O)=O)cc3)o2)cc1 | 686 | 0.6% (inactive) | 41.2% (active) | 71.5 | -51.1% (inactive) | 114 | -0.561 (inactive) | -2.1e-05 (inactive) | 0.00625 (inactive) | 9.1% (inactive) | 28.2% (inactive)
CCCCC(=O)NCCc1cc2c(C)ccc(C)c2[nH]c1=O | 699 | -1% (inactive) | -22.4% (inactive) | 105 | -13.4% (inactive) | 102 | -0.552 (inactive) | -3.7e-05 (inactive) | 0.00563 (inactive) | 10.6% (inactive) | 22.7% (inactive)
Cc1cccc2c(=O)oc(-c3ccc4c(c3)C(=O)N(CC3CCCO3)C4=O)nc12 (stereo not drawn) | 349 | 1.9% (inactive) | -22.2% (inactive) | 107 | -6.3% (inactive) | 58.4 | -0.521 (inactive) | 2.4e-05 (inactive) | 0.0053 (inactive) | 16.1% (inactive) | 14.4% (inactive)
c1ccc2c(Cn3ccnc3)c[nH]c2c1 | 410 | 6.5% (inactive) | -17.6% (inactive) | 90 | -12.3% (inactive) | 96.2 | -0.414 (inactive) | -0.000163 (inactive) | 0.00685 (inactive) | 6.54% (inactive) | 38.9% (inactive)
COc1cc(NC2c3ccccc3C(=O)N2c2ccc(C)cn2)cc(OC)c1OC (stereo not drawn) | 619 | 5.5% (inactive) | 11.3% (inactive) | 85.2 | -7.5% (inactive) | 109 | -0.593 (inactive) | 1.6e-05 (inactive) | 0.00732 (inactive) | -30.9% (inactive) | -44.7% (inactive)
O=C(CN(Cc1ccco1)C(=O)CNS(=O)(=O)c1ccc(F)cc1)NCCc1ccccc1 | 520 | -2.1% (inactive) | -2.1% (inactive) | 92.1 | -38.5% (inactive) | 112 | -0.481 (inactive) | -2.9e-05 (inactive) | 0.00696 (inactive) | -0.0533% (inactive) | 19.8% (inactive)
CC(NC(=O)C1CCCN(S(=O)(=O)c2cccs2)C1)c1ccccc1 (stereo not drawn) | 816 | -1.4% (inactive) | -6.6% (inactive) | 106 | -1.1% (inactive) | 112 | -0.583 (inactive) | -4.2e-05 (inactive) | 0.00498 (inactive) | 12.2% (inactive) | 34.2% (inactive)
COc1ccc2c(CC(=O)Nc3nnc(C4CC4)s3)coc2c1 | 286 | -15.7% (inactive) | 7.5% (inactive) | 105 | -13.2% (inactive) | 111 | -0.482 (inactive) | -0.000211 (inactive) | 0.00533 (inactive) | 9.99% (inactive) | 14.7% (inactive)
C=CCOC(=O)COc1ccc2c(C)c(C)c(=O)oc2c1C | 373 | -3.6% (inactive) | -9.6% (inactive) | 102 | -22.7% (inactive) | 105 | -0.608 (inactive) | -5.7e-06 (inactive) | 0.00552 (inactive) | -3.09% (inactive) | 3.78% (inactive)
Cc1c(C(=O)OCC(C)(C)CN(C)C)oc2ccccc12 | 428 | -3.3% (inactive) | -15.2% (inactive) | 107 | -39.5% (inactive) | 118 | -0.328 (inactive) | 2.8e-05 (inactive) | 0.00529 (inactive) | -31.4% (inactive) | -27.6% (inactive)
O=C1CCCC2=C1C(c1ccc(Br)cc1)c1c([nH]c(=S)[nH]c1=O)N2 (stereo not drawn) | 407 | -3.6% (inactive) | 17.6% (inactive) | 103 | -41.1% (inactive) | 109 | -0.378 (inactive) | -5.8e-05 (inactive) | 0.00391 (inactive) | 6.81% (inactive) | 17.9% (inactive)
O=c1[nH]c2sc3c(c2c2nncn12)CCCC3 | 420 | 11.2% (inactive) | 13.5% (inactive) | 108 | -112% (inactive) | 111 | -0.499 (inactive) | -0.000261 (inactive) | 0.00486 (inactive) | 7.28% (inactive) | -10% (inactive)
Cc1ccc(-n2cnnn2)c2cccnc12 | 658 | -9.3% (inactive) | -7% (inactive) | 104 | -17% (inactive) | 102 | -0.402 (inactive) | -1.4e-05 (inactive) | 0.00333 (inactive) | 5.45% (inactive) | 27.7% (inactive)
